HT1080 IDH1KD tx: toxicity to HT-1080 IDH1 knockdown cells (counter line); HT-1080 IDH1 knockdown viability, ATP luminescence, 48 h; Potency, µM (titrated, usually from 46.1 µM), for inactives: top-dose activity, negative = toxicity, usual class: cytotoxic; actives 2% (n = 360,000);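 note: 0% = DMSO wells and -100% = cell-free medium wells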
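In this qHTS, HT-1080 cells depleted of IDH1 are exposed for 48 h at 37 °C to compound titrations. Toxicity is scored from CellTiter-Glo luminescence, with DMSO as full viability and medium alone as none.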
MCF10A rerep: inducers of DNA re-replication in MCF 10A breast cells. MCF 10A DNA re-replication, Hoechst nuclear intensity, 48 h. Potency, µM (series often up to 46.1 µM), without a hit: top-dose activity, positive = re-replication, most hits filed as activators. actives 2.9% (n = 350,000); note: % of control where 0% means no effect; nearly all actives have a fitted effect of over 50% in size
HT1080-NT tox: kills 2HG-producing HT-1080-NT fibrosarcoma cells. HT-1080-NT fibrosarcoma viability, CellTiter-Glo ATP luminescence, 48 h. Potency, µM (highest dose often 46.1 µM), for inactives: top-dose activity, negative = less viability, most hits filed as cytotoxic. actives 1.6% (n = 360,000);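 note: NT is the 2HG producing partner of a matched IDH1 knockdown line; 0% = DMSO-treated cells and -100% = media-only wells without cells; nearly all actives have a fitted effect of over 55% in size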
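Viability of the 2HG-overproducing fibrosarcoma line after 48 hours of compound exposure at 37 degrees C was determined by luminescence with CellTiter-Glo, and concentration-effect curves were then fitted and categorized.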
SW480 rereplic: induces DNA re-replication in SW480 colon adenocarcinoma cells; SW480 DNA re-replication, Hoechst DNA content imaging, 48 h; Potency, µM (top dose mostly 46.1 µM), without a hit: at the top dose re-replication activation, usual class: activators; actives 1.8% (n = 340,000); AID 624297; note: % of control where 0% means no effect; nearly all actives have a fitted effect of over 55% in size
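First, 250 cells per well were seeded. Next, compound or vehicle (23 nL) was pinned in, plates sat 48 hr at 37 C. Finally Hoechst was added for 40 min before fluorescence scanning.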
KB-3-1 tox: kills parental KB-3-1 adenocarcinoma cells | KB-3-1 viability, CellTiter-Glo ATP luminescence, 72 h | Potency, µM (doses to about 46.1 µM), hits mostly cytotoxic | actives 1.4% (n = 400,000); note: % is set by controls: 0 for no effect and ±100 for the full control effect; nearly all actives have a fitted effect of over 60% in size
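Screening of KB-3-1 cells (DMEM, 10% FBS, phenol-red free) ran from lowest to highest compound concentration; after 72 h at 37 °C viability was read luminescently and curves fitted.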
KB-V1 cytotox: kills drug-selected multidrug resistant KB-V1 cells. actives 3.4% (n = 400,000). AID 1347076. KB-V1 MDR cells viability, CellTiter-Glo, 72 h. Potency, µM (series often up to 46.1 µM), actives largely listed as cytotoxic; note: % is set by controls: 0 for no effect and ±100 for the full control effect; nearly all actives have a fitted effect of over 60% in size
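Readout: CellTiter-Glo luminescence, 10 min after addition. Cells: KB-V1 MDR subline, 72 h at 37 degrees C with compound. Analysis: corrected, normalized data fitted to concentration-effect curves.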
An asterisk follows results filed as active; i = inactive; ? = inconclusive; . = no result given; ! = not active in a repeat; [ ] = dose if it differs, or a comment. In the library only some 8% were active in any assay of this set; here they are far more common. Calls come from the whole dose curve; as a rule, active = well fitted curve in the direction sought with a large enough effect; inconclusive = small, poorly fitted or top-dose-only effect, or another doubt; inactive = no such curve, though single readings can be large; an effect the other way counts as inactive or inconclusive. Potency is the fitted concentration of half-maximal effect.

SMILES | HT1080 IDH1KD tx | MCF10A rerep | HT1080-NT tox | SW480 rereplic | KB-3-1 tox | KB-V1 cytotox
O=C(Nc1ccc2c(c1)OCCO2)C1CCN(S(=O)(=O)c2ccc(Br)s2)CC1 | -2% | -4% | -23% | ? | ? | 10µM*
NC(c1csc(NC(=O)Nc2ccc(OC(F)(F)F)cc2)n1)C1CCCCC1 (stereo not given) | ? | . | 16µM* | . | ? | ?
COc1ccc2nc(NC3=NC(c4ccccc4)CC(=O)N3)nc(C)c2c1 (stereo not given) | 18µM* | 0% | ? | -4% | i | i
COc1ccccc1NC(=O)CC(C)n1nc(C)cc1C (stereo not given) | . | . | . | . | i | i
Cc1ccc(C(C)C)c(OCC(=O)Nc2ccc3c(c2)nc(CCN2CCCCC2)n3C)c1 | 16µM* | ? | 21µM* | ? | i | ?
COc1ccc(Br)cc1/C=N/NC(=O)c1cc(OC)c(OC)c(OC)c1 | 16µM* | ? | ? | ? | i | i
Cc1ccc(C(=O)Nc2nc3ccccc3c(=O)s2)cc1 | 7.9µM* | 0% | ? | -4% | i | i
Cc1nc(N2CCN(Cc3ccccc3)CC2)nc2c1C(=O)CC(c1ccco1)C2 (stereo not given) | 7% | ? | 2% | 12% | ? | 8.2µM*
CC(C)(C)c1ccc(OCC(=O)NNC(=S)NC(=O)c2ccccc2[N+](=O)[O-])c(Br)c1 | 18µM* | 21µM* | ? | ? | ? | ?
Cc1cc(C)cc(C(=O)Nc2c(C(=O)Nc3ccccc3F)oc3ccccc23)c1 | . | . | . | . | i | i
CCOc1ccc(S(=O)(=O)Nc2cccc(N(C)S(C)(=O)=O)c2)cc1 | -4% | 2% | -4% | -4% | i | i
CC(=O)c1ccccc1NC(=O)COc1ccc(N(C)S(=O)(=O)c2ccc(C)c(C)c2)cc1 | -10% | 21µM* | 1% | 6% | i | i
COC(=O)c1ccc(C(=O)OC)c(NC(=S)N2CCN(C)CC2)c1 | 3% | 2% | 11% | -10%[1.84 µM] | i | i
COc1cc2c(cc1OC)C(=O)N1[C@H]3c4cc(C)ccc4OC[C@@H]3[C@H](c3ccccc3)[C@]1(C)C(=O)N2 | 16µM* | 15µM* | ? | 13µM* | ? | ?
CS(=O)(=O)c1ccc(NC(=O)c2cc3c(cc2Cl)N2CCCCCC2=NS3(=O)=O)cc1 | -7% | -5% | 1% | -4% | i | i
CCN(N=O)c1ccc(/C=C2\C=Cc3ccccc32)cc1 | . | . | . | . | i | ?
COCCN1CC(C(=O)NCCc2nc(C)c(C)s2)CCC1=O (stereo not given) | 18% | -2% | 4% | -9% | ? | ?
C#C[C@]1(O)CC[C@H]2[C@@H]3CCc4cc(OC5CCCC5)ccc4[C@H]3CC[C@@]21C | 21µM* | 13µM*! | 16µM* | ? | ? | i
Cc1nn(CC(=O)N2CCN(c3cccc(Cl)c3)CC2)c(=O)c2c1sc1ccccc12 | . | . | . | . | i | i
O=C(CSc1nc(C2CC2)nc2ccccc12)Nc1ccccc1 | 1% | -5% | -14% | 0% | i | i
COc1ccc(NC(=O)c2ccco2)cc1NC(=O)c1cccs1 | 3% | 5% | 3% | -6% | i | 8.2µM*
CCCS(=O)c1nc(C)cc(C)c1S(C)(=O)=O (stereo not given) | 16% | -7% | 2% | 5% | i | i
CC(C)N(C(=O)CSc1nc2ccccc2n1Cc1ccc(F)cc1)C(C)C | ? | 22% | -26% | 4% | ? | ?
CCOc1ccc(NC(=O)CN2CCN(c3ccccc3C)CC2)cc1S(=O)(=O)N1CCCC1 | -2% | -4% | -2% | 0% | i | 4.1µM*
Cc1ccnc(N2C(=O)c3ccccc3C2=O)c1 | 24% | -2% | 17% | -4% | i | ?
SMILES | HT1080 IDH1KD tx | MCF10A rerep | HT1080-NT tox | SW480 rereplic | KB-3-1 tox | KB-V1 cytotox
CC1=C(CO)C(=O)OC([C@@H](C)C2CC[C@H]3C4C[C@H]5O[C@]56[C@@H](O)C=CC(=O)[C@]6(C)C4CC[C@]23C)C1 (stereo not given in full) | 18µM* | 2.3µM* | 21µM* | ? | ? | 13µM*
O=C(C1CCCCC1)N1CCN(c2ccnc3cc(Cl)ccc23)CC1 | ? | 1% | -9% | ? | ? | ?
COc1ccc(CC(=O)Nc2c(C(=O)N3CCN(c4ccccc4OC)CC3)oc3ccccc23)cc1OC | -14% | -3% | -14% | -2% | ? | i
FC(F)Sc1ccc(-n2cc(-c3ccccc3)[n+]3c2CCC3)cc1 | -25% | 25% | -2% | 6% | 15µM* | i
O=S(=O)(c1ccc(S(=O)(=O)N(Cc2cccs2)CC2CCCO2)cc1)N1CCCCC1 (stereo not given) | -9% | ? | 4% | -2% | i | 7.3µM*
COc1ccc2nc(NC(=O)Nc3cccc4ccccc34)sc2c1 | ? | 9.2µM* | ? | -19% | i | i
O=S(=O)(NC1CCCC1)c1ccc(S(=O)(=O)N(Cc2cccs2)CC2CCCO2)cc1 (stereo not given) | 9% | 5% | 0% | 14% | i | ?
CCN1CCN(c2nc(Nc3ccc(C)c(C)c3)nc(N)c2[N+](=O)[O-])CC1 | ? | 2% | ? | 1% | ? | ?
CCOc1ccc(CNC(=O)CCS(=O)(=O)c2cc3c4c(c2)CCN4C(=O)CC3)cc1 | . | . | . | . | i | i
Cc1ccc(N/C=C/C(=O)c2sc(-c3ccccc3)nc2C)cc1 | ? | 9.2µM* | ? | 14% | ? | ?
CCOc1cc2nc(-c3ccc(OC)c(OC)c3)nc(N3CCOCC3)c2cc1OC | ? | ? | ? | 23µM* | ? | ?
CCOc1ccccc1NC(=O)CCCNC(=O)Cn1cnc2sc(C)c(C)c2c1=O | -4% | 3% | -2% | -2% | i | i
Cc1ccc(C)c(NC(=O)CCS(=O)(=O)c2cccc3nsnc23)c1 | . | . | . | . | i | i
O=C(CCn1cnnn1)Nc1cccc(F)c1 | 10% | -1% | 6% | -2% | i | i
CCOC(=O)C1CCCN(C(=O)/C=C/c2ccc(Cl)cc2)C1 (stereo not given) | 0% | -5% | 4% | -11% | i | i
CC(=O)c1ccc(NC(=O)CSc2cn[nH]n2)cc1 | 9% | 11% | 30% | -2% | i | i

Screening data as filed in PubChem BioAssay.
